A selection: hits, their analogues and other compounds. The true share with any hit is near 3%.
SENP8 block-1: SENP8 protease inhibitors, primary screen, biochemical, luminescence; purified SENP8, Z-RLRGG-aminoluciferin cleavage; inhibition, % at 10 µM; 1.2% of 330,000 active; AID 2540, 2010; in the data active means inhibition above about 50%
TRAIL sens C8: viability loss with TRAIL in NB7+C8 cells, primary screen, TRAIL sensitizer project, cell-based, ATPlite luminescence | inhibition (viability loss, TRAIL sensitization), % at 10 µM | AID 624354, 2012 | 1% of 360,000 active;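 active means compounds causing at least 50% loss of cell viability in the single-dose screen, relative to plate controls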
SENP6 inh: SENP6 protease inhibitors, primary screen, biochemical, luminescence, uHTS | Sentrin-specific protease 6 (Homo sapiens), Q9GZR1 | Recombinant SENP6 catalytic domain, aminoluciferin luminescence | inhibition, % at 10 µM | 1.8% of 330,000 active;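 active means inhibition above about 50% at the single tested dose, limit read from the data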;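 further: plate controls were DMSO wells with enzyme for no effect and DMSO wells lacking enzyme for full effect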
Target sequence (Q9GZR1 628-1112 limits assumed): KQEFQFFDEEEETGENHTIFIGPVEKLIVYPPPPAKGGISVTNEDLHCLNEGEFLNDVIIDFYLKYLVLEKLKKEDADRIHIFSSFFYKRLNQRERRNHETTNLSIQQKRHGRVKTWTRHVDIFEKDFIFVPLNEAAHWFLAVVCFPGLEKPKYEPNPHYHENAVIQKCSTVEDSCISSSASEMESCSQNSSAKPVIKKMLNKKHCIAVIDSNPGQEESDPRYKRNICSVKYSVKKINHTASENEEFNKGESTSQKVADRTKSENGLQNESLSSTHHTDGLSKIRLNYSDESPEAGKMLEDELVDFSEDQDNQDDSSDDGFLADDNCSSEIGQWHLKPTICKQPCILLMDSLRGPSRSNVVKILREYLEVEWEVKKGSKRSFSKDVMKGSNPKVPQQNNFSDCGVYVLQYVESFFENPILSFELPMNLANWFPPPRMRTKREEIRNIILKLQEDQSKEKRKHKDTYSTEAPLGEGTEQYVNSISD
SENP7 block: SENP7 protease inhibitors, primary screen, biochemical, luminescence, uHTS; recombinant SENP7, Z-RLRGG-aminoluciferin luminescence, 40 min; inhibition, % at 5 µM; 1.5% of 330,000 active; AID 434973, 2010;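 active means inhibition above about 50% at the single test dose, limit read from the data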;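 further: plate controls were DMSO with enzyme for no effect and no enzyme buffer wells for full effect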
PPC-1+TRAIL kill: compounds killing PPC-1 cancer cells with TRAIL present, primary screen, TRAIL potentiator project, ATPLite luminescence, uHTS | PPC-1 cells + TRAIL, ATPLite viability luminescence | cell killing (% activity), % at 4 µM or 5 µM | 0.41% of 220,000 active | AID 1443, 2008;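 active means cell killing above 50% in the first pass at 4 µM, then a duplicate retest at 5 µM averaging 50% or more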;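 further: plate controls were cells with TRAIL plus DMSO for no effect and medium-only wells lacking cells for full effect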
SENP8 block-2: human SENP8 protease inhibitors, primary screen, biochemical, fluorescence, Nedd8 protein substrate, uHTS. 0.64% of 360,000 active. Sentrin-specific protease 8 (Homo sapiens), Q96LD8. recombinant SENP8. AID 602440, 2012. inhibition, % at 20 µM; in the data active means inhibition mostly above about 40%, no sharp cut-off; inactive means mostly below about 27%
Active calls of the source: *; ! = a repeat was not active.

For O=C(NCCc1ccccc1)C(=O)NCC1OCCCN1S(=O)(=O)c1cccs1 (configuration not stated) the results were SENP8 block-1 0, TRAIL sens C8 -15, SENP6 inh -4, SENP7 block 6 and SENP8 block-2 -6.
For c1ccc(Cc2nc3ccccc3[nH]2)cc1 the results were SENP8 block-1 1, TRAIL sens C8 -8, SENP6 inh -6, SENP7 block 10 and SENP8 block-2 12.
Screening Cc1ccc(-c2cc(C(=O)n3cnc4ccccc43)c3ccccc3n2)cc1C returned SENP8 block-1 -3, TRAIL sens C8 67*, SENP6 inh 16, SENP7 block -8, PPC-1+TRAIL kill 48 and SENP8 block-2 -278.
`O=C(c1cc(O)c(O)c([N+](=O)[O-])c1)c1ccccc1F` gave SENP8 block-1 9, TRAIL sens C8 -9, SENP6 inh -4, SENP7 block -5 and SENP8 block-2 39*.
`COc1ccc(CN2CCCC2C(=O)Nc2ccc(OC)c(OC)c2)cc1OC` (configuration not stated) gave SENP8 block-1 -3, TRAIL sens C8 20, SENP6 inh -19, SENP7 block 64*, PPC-1+TRAIL kill -3 and SENP8 block-2 -4.
For O=C(/C=C/c1ccc(OC(F)F)cc1)Nc1cccc(S(=O)(=O)NC2=NCCCCC2)c1 the results were SENP8 block-1 -3, TRAIL sens C8 57*, SENP6 inh -3, SENP7 block -3 and SENP8 block-2 -8.
COc1ccc(CC(N)c2csc(NC(=O)c3cc(C(C)(C)C)nn3Cc3ccccc3)n2)cc1 (configuration not stated) was read as TRAIL sens C8 50* and SENP8 block-2 -53.
`COc1ccc(S(=O)(=O)N2CCCC(C(=O)NCc3ccco3)C2)cc1OC` (configuration not stated) gave SENP8 block-1 -11, TRAIL sens C8 0, SENP6 inh 6, SENP7 block -12 and SENP8 block-2 22.
For CCN(CC)S(=O)(=O)c1cccc(NC(=O)Nc2cccc(C(F)(F)F)c2)c1 the results were SENP8 block-1 5, TRAIL sens C8 65*, SENP6 inh -3, SENP7 block -1, PPC-1+TRAIL kill 6 and SENP8 block-2 10.
For Cc1cc(OCc2nc(N)nc(N)c2-c2ccc(Cl)c(Cl)c2)ccc1[N+](=O)[O-] the results were TRAIL sens C8 83* and SENP8 block-2 10.
Screening O=C(COc1ccc(Cl)cc1)Nc1ncc([N+](=O)[O-])s1 returned TRAIL sens C8 32, PPC-1+TRAIL kill 36 and SENP8 block-2 28.
`O=C(NCCN1CCCC1)c1ccccc1Cl` gave SENP8 block-1 2, TRAIL sens C8 8, SENP6 inh 0, SENP7 block 0, PPC-1+TRAIL kill 5 and SENP8 block-2 17.
`Cc1nn(-c2ccccc2)c(N)c1N=Nc1cccc(S(=O)(=O)N2CCOCC2)c1` gave SENP8 block-1 1, TRAIL sens C8 10, SENP6 inh 3, SENP7 block 2, PPC-1+TRAIL kill 7 and SENP8 block-2 41*.
For O=C(O)COc1ccc(-c2nccc(-c3ccccn3)n2)cc1 the results were SENP8 block-1 -15, TRAIL sens C8 18, SENP6 inh -36, SENP7 block -4, PPC-1+TRAIL kill 25 and SENP8 block-2 3.
Screening C/C(=N/NC(=O)CNC(=O)CCc1ccccc1)c1ccc(Cl)c(Cl)c1 returned SENP8 block-1 -10, TRAIL sens C8 -3, SENP6 inh -8, SENP7 block 12, PPC-1+TRAIL kill -3 and SENP8 block-2 14.
For COc1ccc(-c2ccc(/C=C3\C(=O)N(c4ccccc4)N=C3c3ccccc3)o2)c([N+](=O)[O-])c1 the results were SENP8 block-1 4, TRAIL sens C8 23, SENP6 inh -8, SENP7 block 3, PPC-1+TRAIL kill 6 and SENP8 block-2 46*.
`CCCC(=O)Nc1nc2ccc(OCC)cc2s1` gave SENP8 block-1 -6, TRAIL sens C8 21, SENP6 inh -11, SENP7 block -15, PPC-1+TRAIL kill 0 and SENP8 block-2 -2.
For Cc1nc(NCc2ccccc2)sc1C(=O)Nc1ccccc1 the results were SENP8 block-1 -25, TRAIL sens C8 -4, SENP6 inh -9, SENP7 block -27, PPC-1+TRAIL kill 26 and SENP8 block-2 -6.
NC(CO)C(=O)NNCc1ccc(O)c(O)c1O (configuration not stated) was read as SENP8 block-1 4, TRAIL sens C8 14, SENP6 inh 9, SENP7 block 16, PPC-1+TRAIL kill 14 and SENP8 block-2 45*.
Screening Cc1ccc(CONC(=O)c2ccc(Cl)cc2)cc1 returned SENP8 block-1 -2, TRAIL sens C8 4, SENP6 inh -13, SENP7 block 9 and SENP8 block-2 8.
For CC(C)[C@H](NC(=O)c1ccccc1F)C(=O)OCCN1C(=O)c2ccccc2C1=O the results were SENP8 block-1 4, TRAIL sens C8 4, SENP6 inh -1, SENP7 block 11 and SENP8 block-2 11.
`COc1ccc(CCCC(=O)N/N=C/c2cccc(OC)c2O)cc1C` gave SENP8 block-1 5, TRAIL sens C8 52*, SENP6 inh 1, SENP7 block -13, PPC-1+TRAIL kill 20 and SENP8 block-2 -366.
`COc1ccc(/C=C/c2nc3sc4c(c3c(=O)o2)CCC4)cc1` gave SENP8 block-1 9, TRAIL sens C8 5, SENP6 inh 17, SENP7 block 12 and SENP8 block-2 -11.
For CCCn1ncc(CN2CCC(n3nccc3NC(=O)c3ccccc3Cl)CC2)c1C the results were SENP8 block-1 -7, TRAIL sens C8 -5, SENP6 inh -4, SENP7 block -13 and SENP8 block-2 3.
CCS(=O)(=O)c1ncc(Cl)c(C(=O)Nc2ccccc2OC)n1 was read as SENP8 block-1 -6, TRAIL sens C8 89*, SENP6 inh -8, SENP7 block 16 and SENP8 block-2 18.
`COc1ccc2nc(C)cc(N/N=C/c3cccc(OC)c3O)c2c1` gave SENP8 block-1 -10, TRAIL sens C8 51*, SENP6 inh -15, SENP7 block 13 and SENP8 block-2 -106.
For O=C(c1ccoc1)N1CCN(c2cc(-c3ccncc3)nc3cc(-c4cccc(Cl)c4)nn23)CC1 the results were TRAIL sens C8 19 and SENP8 block-2 -413.
For CCOc1cc(N2CCOCC2)c(OCC)cc1NC(=O)COC(=O)/C=C/c1ccc(OC(F)F)cc1 the results were SENP8 block-1 -3, TRAIL sens C8 -1, SENP6 inh -1, SENP7 block 2 and SENP8 block-2 10.
For CCN(CC)S(=O)(=O)c1cccc(N=NC2=C(O)CCCC2=O)c1 the results were SENP8 block-1 -2, TRAIL sens C8 24, SENP6 inh 1, SENP7 block 3, PPC-1+TRAIL kill -6 and SENP8 block-2 16.
Cc1ccc(C(=O)NC(=S)c2c(C)cc3ccccn23)cc1 was read as TRAIL sens C8 -1 and SENP8 block-2 -38.
`O=C(NCc1cccnc1)c1ccc2sc([C@H]3C[C@H](O)[C@@H](CO)O3)nc2c1` gave TRAIL sens C8 -13 and SENP8 block-2 5.

Screens (PubChem BioAssay)
